Counter-ions that a name gives are not always drawn.
system: RIVA; assay: growth inhibition by drug alone (1 - RLU/untreated control) (fraction); higher = stronger inhibition; conditions: 10 nM; time (day): 4; 177Lu-lilotomab satetraxetan 0 ug/ml
Outline: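 A radiolabelled anti-CD37 antibody conjugate (~600 MBq/mg) was applied for 18 h at 0.5 µg/ml to RIVA and 1 µg/ml to U-2932 cells, with untreated cells run alongside. All cells were washed and seeded at 3,000 cells/well onto library-printed plates at 10/100 nM (RIVA) or 10/1,000 nM (U-2932). Growth inhibition was based on RealTime-Glo luminescence compared with untreated no-drug wells. Daily reads began on day 3 after 1 h at 37°C, with each value being 1 − RLU/mean of the 48 such wells on that plate.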

| Structure (SMILES) | growth inhibition by drug alone |
| --- | --- |
| COC(=O)c1ccc2c(C(=Nc3ccc(N(C)C(=O)CN4CCN(C)CC4)cc3)c3ccccc3)c(O)[nH]c2c1 [BIBF1120 (Vargatef)] | -0.148 |
| CC[C@@H]1/C=C(\C)C[C@H](C)C[C@H](OC)[C@H]2O[C@@](O)(C(=O)C(=O)N3CCCC[C@H]3C(=O)O[C@H](/C(C)=C/[C@@H]3CC[C@H](Cl)[C@H](OC)C3)[C@H](C)[C@@H](O)CC1=O)[C@H](C)C[C@@H]2OC [Pimecrolimus] | 0.267 |
| CN(C)CCOc1ccc(-c2nc(-c3ccncc3)c(-c3ccc4c(c3)CC/C4=N\O)[nH]2)cc1 | -0.183 |
| COc1ccc(CCN2CCN(CCCc3ccccc3)CC2)cc1OC | -0.186 |
| CNC(=O)c1cc(Oc2ccc(NC(=O)Nc3cc(C(C)(C)C)nn3-c3ccc4ncccc4c3)c(F)c2)ccn1 [DCC-2036 (Rebastinib)] | 0.00723 |
| CCC(C)(C)C(=O)O[C@H]1C[C@@H](C)C=C2C=C[C@H](C)[C@H](CC[C@@H]3C[C@@H](O)CC(=O)O3)[C@H]21 [Simvastatin (Zocor)] | -0.217 |
| CCc1ccc(CCOc2ccc(CC3SC(=O)NC3=O)cc2)nc1 (stereo unspecified) [Pioglitazone (Actos)] | -0.212 |
| O=C(O)C(Cc1c[nH]c2ccccc12)N1C(=O)c2ccccc2C1=O (stereo unspecified) | -0.166 |

same assay, conditions: 10 nM; time (day): 5; 177Lu-lilotomab satetraxetan 0 ug/ml

| Structure (SMILES) | growth inhibition by drug alone |
| --- | --- |
| Nc1nc2[nH]cc(CCc3ccc(C(=O)N[C@@H](CCC(=O)O)C(=O)O)cc3)c2c(=O)[nH]1 [Pemetrexed] | -0.281 |
| COc1cc2nccc(Oc3ccc(NC(=O)Nc4cc(C)on4)c(Cl)c3)c2cc1OC [Tivozanib (AV-951)] | 0.0278 |
| CCC(=O)N1CCN(c2ccc(-n3c(=O)ccc4cnc5ccc(-c6cnc7ccccc7c6)cc5c43)cc2C(F)(F)F)CC1 [Torin 1] | -0.0391 |
| COc1cccc2c1C(=O)c1c(O)c3c(c(O)c1C2=O)C[C@@](O)(C(=O)CO)C[C@@H]3O[C@H]1C[C@H](N)[C@@H](O)[C@H](C)O1 [Epirubicin Hydrochloride] | 0.0307 |
| Clc1ccc(Nc2nnc(Cc3ccncc3)c3ccccc23)cc1 [Vatalanib dihydrochloride (PTK787)] | -0.084 |
| COc1cc2nccc(Oc3ccc(NC(=O)C4(C(=O)Nc5ccc(F)cc5)CC4)cc3)c2cc1OC [XL-184 free base (Cabozantinib)] | -0.0535 |
| C[C@@H](O[C@H]1OCCN(Cc2n[nH]c(=O)[nH]2)[C@H]1c1ccc(F)cc1)c1cc(C(F)(F)F)cc(C(F)(F)F)c1 [Aprepitant (MK-0869)] | -0.291 |
| COc1cc2c(cc1O)CC[C@@H]1[C@@H]2CC[C@]2(C)[C@@H](O)CC[C@@H]12 [2-Methoxyestradiol] | -0.405 |
| CNCc1ccc(-c2[nH]c3cc(F)cc4c3c2CCNC4=O)cc1 | -0.0988 |
| CC[C@@]1(O)C(=O)OCc2c1cc1n(c2=O)Cc2cc3c(CN(C)C)c(O)ccc3nc2-1 [Topotecan HCl] | 0.715 |
| Nc1cc(C(F)(F)F)c(-c2cc(N3CCOCC3)nc(N3CCOCC3)n2)cn1 | -0.283 |
| CC(C)(C)c1ccc(S(=O)(=O)/C=C/C#N)cc1 | -0.0516 |
| C[C@]1(c2nc3c(C(N)=O)cccc3[nH]2)CCCN1 [ABT-888 (Veliparib)] | -0.216 |
| Cc1ccc(NC(=O)c2ccc(CN3CC[C@H](N(C)C)C3)c(C(F)(F)F)c2)cc1Nc1nccc(-c2cncnc2)n1 [Bafetinib (INNO-406)] | 0.191 |
| C[C@]12CC[C@@H]3c4ccc(O)cc4CC[C@H]3[C@@H]1CCC2=O [Estrone] | -0.112 |
| O=C(c1ccc(OCCN2CCCCC2)cc1)c1c(-c2ccc(O)cc2)sc2cc(O)ccc12 [Evista (Raloxifene Hydrochloride)] | -0.151 |
| CCN(CC)CCNC(=O)c1c(C)[nH]c(/C=C2\C(=O)Nc3ccc(F)cc32)c1C [Sunitinib Malate (Sutent)] | -0.216 |
| CCOc1ccc(Nc2nc(-c3c(C)nc4ccccn34)cs2)cc1 | -0.0241 |
| C=CC(=O)N1CCC[C@@H](n2nc(-c3ccc(Oc4ccccc4)cc3)c3c(N)ncnc32)C1 | 0.705 |

| Structure (SMILES) | growth inhibition by drug alone |
| --- | --- |
| CS(=O)(=O)c1cccc(CNc2nc(Nc3ccc4c(c3)CCC(=O)N4)ncc2C(F)(F)F)c1 | -0.0817 |
| CC(NC(=O)c1ccccc1/N=C/c1c(O)ccc2ccccc12)c1ccccc1 (stereo unspecified) [Sirtinol] | -0.0621 |
| CN(Cc1cnc2nc(N)nc(N)c2n1)c1ccc(C(=O)N[C@@H](CCC(=O)O)C(=O)O)cc1 [Abitrexate (Methotrexate)] | -0.282 |
| OCCn1cc(-c2cnc3nnn(Cc4ccc5ncccc5c4)c3n2)cn1 | -0.0414 |
| COc1cc(Nc2ncc(F)c(Nc3ccc4c(n3)NC(=O)C(C)(C)O4)n2)cc(OC)c1OC [R406(free base)] | -0.017 |
| COc1cccc2c1C(=O)c1c(O)c3c(c(O)c1C2=O)C[C@@](O)(C(=O)CO)C[C@@H]3O[C@H]1C[C@H](N)[C@H](O)[C@H](C)O1 [Doxorubicin (Adriamycin)] | 0.365 |
| CN(NC(=O)CC(=O)NN(C)C(=S)c1ccccc1)C(=S)c1ccccc1 [Elesclomol] | 0.963 |
| CN(C)CCOc1ccc(/C(=C(/CCCl)c2ccccc2)c2ccccc2)cc1 [Toremifene Citrate (Fareston, Acapodene)] | 0.166 |
| CN1CCN(CCOc2cc(OC3CCOCC3)c3c(Nc4c(Cl)ccc5c4OCO5)ncnc3c2)CC1 [Saracatinib (AZD0530)] | -0.326 |
| CC(C)C[C@H](NC(=O)[C@H](Cc1ccccc1)NC(=O)c1cnccn1)B(O)O [Bortezomib (Velcade)] | 0.958 |
| Cn1cncc1[C@@](N)(c1ccc(Cl)cc1)c1ccc2c(c1)c(-c1cccc(Cl)c1)cc(=O)n2C [Tipifarnib (Zarnestra)] | -0.428 |
| COC(=O)c1ccc2c(C(=Nc3ccc(N(C)C(=O)CN4CCN(C)CC4)cc3)c3ccccc3)c(O)[nH]c2c1 [BIBF1120 (Vargatef)] | -0.188 |
| CC[C@@H]1/C=C(\C)C[C@H](C)C[C@H](OC)[C@H]2O[C@@](O)(C(=O)C(=O)N3CCCC[C@H]3C(=O)O[C@H](/C(C)=C/[C@@H]3CC[C@H](Cl)[C@H](OC)C3)[C@H](C)[C@@H](O)CC1=O)[C@H](C)C[C@@H]2OC [Pimecrolimus] | 0.276 |
| CN(C)CCOc1ccc(-c2nc(-c3ccncc3)c(-c3ccc4c(c3)CC/C4=N\O)[nH]2)cc1 | -0.167 |
| COc1ccc(CCN2CCN(CCCc3ccccc3)CC2)cc1OC | -0.542 |
| CNC(=O)c1cc(Oc2ccc(NC(=O)Nc3cc(C(C)(C)C)nn3-c3ccc4ncccc4c3)c(F)c2)ccn1 [DCC-2036 (Rebastinib)] | -0.0883 |
| CCC(C)(C)C(=O)O[C@H]1C[C@@H](C)C=C2C=C[C@H](C)[C@H](CC[C@@H]3C[C@@H](O)CC(=O)O3)[C@H]21 [Simvastatin (Zocor)] | -0.225 |
| CCc1ccc(CCOc2ccc(CC3SC(=O)NC3=O)cc2)nc1 (stereo unspecified) [Pioglitazone (Actos)] | -0.202 |
| O=C(O)C(Cc1c[nH]c2ccccc12)N1C(=O)c2ccccc2C1=O (stereo unspecified) | -0.249 |
